Test results as given in PMC4336329 (PLoS ONE, 2015).
Screen size: about 310,000 compounds; about 14,000 (4.5%) showed an effect of 50% or more. The effect is printed as a negative number. The sample as a whole holds a higher share of strong results than the screen did.

molecular target: human ether-à-go-go-related gene (hERG) potassium channel (human, UniProt Q12809); experiment: primary screen, population patch clamp on CHO cells stably expressing hERG; higher = less effect of the substance
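Further: peak tail current of the secondary pulse compared with the same well before compound.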

Chain of human ether-à-go-go-related gene (hERG) potassium channel (Q12809 whole entry, looked up): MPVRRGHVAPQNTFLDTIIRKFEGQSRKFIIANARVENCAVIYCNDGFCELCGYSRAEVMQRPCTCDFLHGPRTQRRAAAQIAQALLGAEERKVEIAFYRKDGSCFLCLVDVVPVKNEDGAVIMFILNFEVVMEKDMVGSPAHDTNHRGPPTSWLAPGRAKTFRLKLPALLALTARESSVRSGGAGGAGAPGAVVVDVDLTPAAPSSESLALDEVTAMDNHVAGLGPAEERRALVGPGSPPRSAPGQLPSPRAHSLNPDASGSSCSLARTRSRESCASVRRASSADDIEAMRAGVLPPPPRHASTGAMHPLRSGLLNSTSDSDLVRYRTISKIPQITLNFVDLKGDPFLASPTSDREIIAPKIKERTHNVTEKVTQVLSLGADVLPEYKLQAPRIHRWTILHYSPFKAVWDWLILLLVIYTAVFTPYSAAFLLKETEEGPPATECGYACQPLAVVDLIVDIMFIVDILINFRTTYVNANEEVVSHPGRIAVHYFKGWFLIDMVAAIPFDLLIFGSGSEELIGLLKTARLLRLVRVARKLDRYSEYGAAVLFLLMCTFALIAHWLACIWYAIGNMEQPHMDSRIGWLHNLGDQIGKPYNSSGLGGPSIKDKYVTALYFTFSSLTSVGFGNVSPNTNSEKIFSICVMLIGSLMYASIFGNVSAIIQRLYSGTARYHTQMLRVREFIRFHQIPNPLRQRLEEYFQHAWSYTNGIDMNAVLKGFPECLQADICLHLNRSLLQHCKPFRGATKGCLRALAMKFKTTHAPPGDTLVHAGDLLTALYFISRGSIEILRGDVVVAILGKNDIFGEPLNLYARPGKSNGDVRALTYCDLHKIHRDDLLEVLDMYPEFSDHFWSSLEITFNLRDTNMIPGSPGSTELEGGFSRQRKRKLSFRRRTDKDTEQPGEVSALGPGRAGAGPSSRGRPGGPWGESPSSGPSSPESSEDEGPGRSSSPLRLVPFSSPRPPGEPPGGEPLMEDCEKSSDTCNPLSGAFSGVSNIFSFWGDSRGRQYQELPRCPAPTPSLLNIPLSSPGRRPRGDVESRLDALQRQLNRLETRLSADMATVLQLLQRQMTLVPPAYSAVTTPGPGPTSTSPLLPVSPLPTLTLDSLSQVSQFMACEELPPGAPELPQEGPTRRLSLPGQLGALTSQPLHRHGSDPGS

Row | SMILES | hERG current change (%, negative = inhibition) at 10uM
1 | CCOC(=O)CSc1nnc(-c2ccco2)n1-c1ccc(C)cc1 | -61.9%
2 | Cc1ccc(S(=O)(=O)N2CCN(CC(=O)Nc3ccc([N+](=O)[O-])cc3)CC2)cc1C | -76.9%
3 | OC[C@H]1O[C@@H](n2cnc3c(NC4CCCC4)ncnc32)[C@H](O)[C@@H]1O | 10.4%
4 | O=C(Nc1cc([N+](=O)[O-])ccc1Cl)C1CC1 | 14.1%
5 | O=C(O)C(=O)O.OC(COC(c1ccc(F)cc1)c1ccc(F)cc1)CN1CCCC(C(F)(F)F)C1 (stereo not shown) | 10.8%
6 | CC1CCOC2(O1)C(=O)Nc1ccccc12 (stereo not shown) | 16.1%
7 | O=C(NCC(=O)N1CCN(C(c2ccccc2)c2ccccc2)CC1)c1ccc(Br)o1 | 8.38%
8 | COc1cccc(NC(=O)c2cc([N+](=O)[O-])ccc2N2CCN(C)CC2)c1 | -57.7%
9 | COc1ccccc1NS(=O)(=O)c1cccc(C(=O)NN=C2CCCC2)c1 | 0.33%
10 | CCCn1c(N)c(C(=O)CN(C)CC(=O)Nc2ccccc2CC)c(=O)[nH]c1=O | -42%
11 | CCCCN1C(Nc2ccccc2)=NC[C@@H]1Cc1ccccc1 | -66.1%
12 | CC(C)CC(NC(N)=O)C(=O)Nc1ccc(Oc2ccccc2)cc1 (stereo not shown) | 10.1%
13 | O=C(Oc1ccc(Br)cc1)c1cccnc1 | 4.3%
14 | C/C(CC(=O)Nc1ccc(Cl)c(C(F)(F)F)c1)=N\NC(=O)c1cnccn1 | -25.8%
15 | O=C(c1cc(COc2ccc(F)c(F)c2)on1)N1CCN(C2CCCCC2)C(=O)C1 | -56.2%
16 | C=CCNc1scc(-c2ccccc2)[n+]1CC=C.[Br-] | -21.4%
17 | COc1ccc(CC(=O)Nc2ccc(N3CCOCC3)cc2)cc1S(=O)(=O)N1CCOCC1 | 0.936%
18 | Cc1ccc2[nH]c3c(=O)n(Cc4ccccn4)cnc3c2c1 | -1.6%
19 | Cc1c(C(=O)N2CCC3(CC2)CC(=O)c2ccccc2O3)cccc1[N+](=O)[O-] | -83.2%
20 | CS(=O)(=O)N1CCN(CC2CC3C=CC2C3)CC1.O=C(O)C(=O)O (stereo not shown) | 5.01%
21 | CC(C)CN1CCN(Cc2cc3ccccc3[nH]2)CC1CCO (stereo not shown) | -8.69%
22 | O=C(NCc1ccco1)/C(=C/c1cccnc1)NC(=O)c1cccc(Br)c1 | -59.6%
23 | CN(C)c1cc(-c2ccc(Br)cc2)oc(=O)c1Cl | 15.5%

Row | SMILES | hERG current change (%, negative = inhibition) at 10uM
24 | Cl.OCCN1C2=NCCCN2c2ccccc21 | 5.78%
25 | Cc1ccc(OCC(=O)NCC(=O)Nc2ccc(F)cc2)c([N+](=O)[O-])n1 | -40.3%
26 | CSc1ccc(Cl)c(C(=O)OCC(=O)NCC(C)C)c1 | -21%
27 | Cc1ccc(S(=O)(=O)N(C)C)cc1[N+](=O)[O-] | -4.14%
28 | O=C(CSc1ccc([N+](=O)[O-])cc1)NCC1CCCCC1 | -15%
29 | CCOC(=O)c1c(NC(=O)CSc2nnc(-c3ccccc3)n2CC)sc(C(C)=O)c1C | -31%
30 | O=C(O)c1ccc(NNC(=S)Nc2cc(C(F)(F)F)ccc2Cl)cc1 | 19.4%
31 | CCc1ccc2oc(C(=O)N3CCN(c4ccccc4OC)CC3)cc(=O)c2c1 | -68.7%
32 | COc1cc(OC)cc(C(=O)NNC(=S)NC(=O)c2cccnc2)c1 | 14.4%
33 | CCCCCn1c(SCC(=O)OCC)nc2cc(C(=O)NCc3ccco3)ccc2c1=O | 2.51%
34 | COc1cc(OC)c(OC)cc1CNCCc1ccc(OC)c(OC)c1 | -6.55%
35 | Brc1ccc(C=Nc2ccc(Nc3ccccc3)cc2)s1 | 9.59%
36 | CCn1c(Cc2c(C)[nH]c3ccccc23)nnc1SCC(N)=O | 13.4%
37 | Cc1ccc(OCCNC(=O)CCC(=O)N2CCOCC2)cc1 | 15.9%
38 | Nc1c(S(=O)(=O)c2cc(Cl)ccc2Cl)c2nc3ccccc3nc2n1CCN1CCOCC1 | -15.3%
39 | C=CCn1c(SCC(=O)N2CCN(c3ccccc3)CC2)nnc1-c1ccco1 | -25.7%
40 | O=C(c1ccccc1)N1CCN(CCc2ccccc2)CC1 | -43.6%
41 | COc1ccc(-c2cc(C(=O)c3c(N)n(C)c(=O)n(C)c3=O)c3ccccc3n2)cc1 | -15.5%
42 | NS(=O)(=O)c1cc(C(=O)OCC(=O)Nc2ccccc2[N+](=O)[O-])ccc1Cl | -6.13%
43 | CN1CCN(c2nc3c(c(=O)[nH]c(=O)n3C)n2CCCSc2nnnn2-c2ccccc2)CC1 | -51.2%
44 | COc1cc(OC)c2c(-c3ccccc3)cc(=O)oc2c1C(CCN1CCCCC1)c1ccc(N(C)C)cc1 (stereo not shown) | -25%
45 | COc1ccc(N2CCN(C(=O)CSc3nc4ccccc4c(=O)[nH]3)CC2)cc1 | -10.7%
46 | COc1ccc(CCNC(=O)Cn2nnc3ccccc3c2=O)cc1 | 9.17%
